Measured values: PubChem BioAssay (NCI)
The panel holds about 83,000 compounds, 20% with a hit somewhere; the sample as a whole holds those more often.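 Cells were grown in 96-well plates and exposed to the test compound at a single concentration for 48 hours; results are reported as percent growth, with values below 10 considered active.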 Values without a mark were called inactive. Calls of active or inactive are those of the source.

Tests used:
Experiment in all cases: NCI-60 one-dose screen, 48 h (100 = growth as untreated, 0 = no growth, -100 = all killed)
Settings in all cases: 10 µM unless noted
SK-MEL-2 melanoma = system: SK-MEL-2 melanoma
EKVX NSCLC = system: EKVX NSCLC
SN12C renal = system: SN12C renal
UO-31 renal = system: UO-31 renal
TK-10 renal = system: TK-10 renal
ACHN renal = system: ACHN renal
CAKI-1 renal = system: CAKI-1 renal
CCRF-CEM leukemia = system: CCRF-CEM leukemia
MOLT-4 leukemia = system: MOLT-4 leukemia
SR leukemia = system: SR leukemia
OVCAR-8 ovarian = system: OVCAR-8 ovarian
OVCAR-5 ovarian = system: OVCAR-5 ovarian
OVCAR-4 ovarian = system: OVCAR-4 ovarian
SK-OV-3 ovarian = system: SK-OV-3 ovarian
IGROV1 ovarian = system: IGROV1 ovarian
OVCAR-3 ovarian = system: OVCAR-3 ovarian
HS 578T breast = system: HS 578T breast
NCI/ADR-RES ovarian = system: NCI/ADR-RES ovarian
RPMI-8226 leukemia = system: RPMI-8226 leukemia

Compound | growth (SK-MEL-2 melanoma) | growth (EKVX NSCLC) | growth (SN12C renal) | growth (UO-31 renal) | growth (TK-10 renal) [%] | growth (ACHN renal) | growth (CAKI-1 renal) | growth (CCRF-CEM leukemia) | growth (MOLT-4 leukemia) | growth (SR leukemia) | growth (OVCAR-8 ovarian) | growth (OVCAR-5 ovarian) | growth (OVCAR-4 ovarian) [%] | growth (SK-OV-3 ovarian) [%] | growth (IGROV1 ovarian) [%] | growth (OVCAR-3 ovarian) | growth (HS 578T breast) | growth (NCI/ADR-RES ovarian) | growth (RPMI-8226 leukemia)
COC(=O)N[C@H]1CCc2cc(OC)c(OC)c(OC)c2-c2ccc(SC)c(=O)cc21 | 12.5% | 32.2% | 23.9% | 44.5% | 47 | 24.9% | 17% | 15.6% | 9.69% (active) | 3.05% (active) | 9.33% (active) | 9.44% (active) | 39.8 | 24.6 | 19.9 | -20.6% (active) | 2.61% (active) | -22% (active) | 
COc1cc(C(=O)c2cnc(-c3ccc4cc[nH]c4c3)[nH]2)cc(OC)c1OC | 35.8% | 28.2% | 20.5% | 11.4% | 33.3 | 15.5% | 8.22% (active) | 5.89% (active) | 7.06% (active) | 6.26% (active) |  | 32.2% | 39.3 | 23.5 | 26.3 | -34.2% (active) | 20.6% | 8.52% (active) | -0.63% (active)
CCCNC(=O)Oc1ccc(/C(=C(\C)c2ccccc2)c2ccc(OCCN3CCCCC3)cc2)cc1 | 90.6% | 82.2% | 71.4% | 46.5% | 90.2 | 91% | 65.8% | 72.2% | 60.1% | 9.19% (active) | 75.3% | 78.2% | 83 | 79.3 | 84.8 |  | 66.8% | 77.2% | 57.7%
CC(C)(C)OC(=O)N1CCN(c2ccc(N)cc2)C(=O)C1 | 111% | 98.6% | 96.2% | 87.4% | 126 | 103% | 98.3% | 107% | 101% | 81.2% | 107% |  | 108 | 109 | 112 | 117% | 105% | 102% | 
CC(c1ccccc1)n1ccnc1CO (centres undefined) | 111% | 93.3% | 102% | 95.4% | 88.2 | 103% | 88.9% | 105% | 107% | 104% | 112% | 104% |  | 96.8 | 94.2 | 115% | 92.1% | 99.8% | 95.6%
CC(=O)O[C@]1(C(C)=O)CC[C@H]2[C@@H]3C=C(Cl)C4=CC(=O)CC[C@]4(C)[C@H]3CC[C@@]21C | 98.6% | 107% | 97.7% | 93.8% | 113 | 108% | 94.6% | 95.3% | 84.9% | 92.1% | 101% | 101% | 100 | 107 |  | 121% |  | 99.6% | 92.7%
O=C(Nc1cccc(Cl)c1)c1cc(Cl)ccc1O | -17.7% (active) | 7.96% (active) | -0.418% (active) | 7.54% (active) | 13.4 | -0.748% (active) | -7.81% (active) | 12.9% | 4.18% (active) | 12.3% | 9.51% (active) | 12.3% | 27.4 |  | 17.5 | 13.5% | -7.76% (active) | 2.78% (active) | -20.9% (active)
O=C(/C=C/c1ccc[nH]1)c1ccc(-n2ccc(C(F)(F)F)n2)cc1 | 95% | 79.1% | 60.1% | -77.1% (active) | 103 | 99.5% | 93.4% | 25.7% | 72.5% | 28.4% | 88% |  | 97.7 | 114 | 103 | 0.498% (active) | 100% | 88.3% | -19.3% (active)
C=C(C)[C@@H]1CC[C@]2(C=O)CC[C@]3(C)[C@H](CC[C@@H]4[C@@]5(C)CCCNC(C)(C)[C@@H]5CC[C@]43C)[C@@H]12 | 89.5% | 96.6% | 74.1% | 69% | 88.2 | 88.1% | 89.4% | 59.7% | 49.1% | -31.4% (active) | 90.9% |  | 82.3 | 106 | 50.8 | 77.5% | 89.1% | 85.3% | 12.3%
CN1CCCC1=Nc1ccccc1 | 114% | 103% | 95.5% | 92.2% | 107 | 115% | 94.6% | 105% | 101% | 91.9% | 105% | 118% |  |  | 111 | 128% | 106% | 104% | 107%
[O-][n+]1ccccc1CCN(O)CCc1cccc[n+]1[O-] | 92.9% | 99.4% | 105% | 75.5% | 104 | 95.8% | 94.7% | 99.5% | 98% |  | 101% | 97.7% | 107 | 101 | 106 | 106% | 94.5% | 99.8% | 102%
COc1ccc(C(=O)/C=C/c2ccc(OCc3ccccc3)c(OC)c2)cc1OC | 83.5% | 54.7% | 61.1% | 43.8% | 48.4 | 79.8% | 55.5% | 17.4% | 44.8% | 11.2% | 17.4% | 107% |  | 91 | 84.3 | 10.3% | 94.7% | 36.4% | -3.1% (active)
COC(=O)C(c1ccccc1)C(CC(=O)c1ccccc1)c1ccccc1 (centres undefined) | 85.5% | 58.3% | 102% | 75% | 92.4 | 86.6% | 74.8% | 84.7% | 71% | 87.5% | 102% | 93.3% |  | 31.8 | 83.3 | 81.3% | 102% | 83.5% | 71.1%
CCCCCCN(C)Cc1ccc(OCCOc2ccc(CN(C)CCCCCC)cc2)cc1 | -40.8% (active) | 55.3% | 40.1% | -5.75% (active) | 31.6 | 35.1% | 27.2% | 13.3% | -4.95% (active) | -43.7% (active) | 47.7% | 42.9% | 31.4 | 48.6 |  | 44.9% | -22% (active) | 1.98% (active) | -14.4% (active)
O=C(Nc1nc(-c2ccccc2Cl)cs1)c1cc(-c2ccccc2)nc2ccc(Cl)cc12 | 69.9% | 92.2% | 37.9% | 52.3% | 88 | 84.9% | 81.5% | 18.8% | 25.8% | 21.9% | 19.2% | 93.2% | 76 | 95.5 | 59.7 | 28.1% | 76.4% | 16.5% | 21.4%
COc1cccc(CNCCN2C(=O)c3ccc4c5c(ccc(c35)C2=O)C(=O)N(CCNCc2cccc(OC)c2)C4=O)c1 | 90.4% | 121% | 85.7% | 60.5% | 99.6 | 76.4% | 95.5% | -0.889% (active) | 90.4% | -27.8% (active) | 68.3% |  | 75.9 | 114 | 75.9 | 24.6% | 121% | 88.8% | -14.8% (active)
CSc1nc(O)c(-c2ccccc2)c(=O)[nH]1 | 103% | 94.6% | 96.9% | 92% | 97 | 93.3% | 93.6% | 102% | 97% | 96% | 101% |  | 108 | 116 | 104 | 120% | 110% | 106% | 102%
